The supplement of paper PMC11732987, “Enantioselective OTUD7B fragment discovery through chemoproteomics screening and high-throughput optimisation” (Communications Chemistry, 2025)

Assays:
Experiment in all cases: log2 ratio of Biotin-Ahx-Ub-VS probe labelling (fragment/DMSO); higher = less target engagement (more negative = stronger competition), active = hit call of the paper (q ≤ 0.05, log2 ratio ≤ -1)
Conditions in all cases: compound concentration: 200 uM; treatment time: 3 h
[1] = biological target: T1, OTUD6B (UniProt Q8N6M0)
T1 sequence (whole entry): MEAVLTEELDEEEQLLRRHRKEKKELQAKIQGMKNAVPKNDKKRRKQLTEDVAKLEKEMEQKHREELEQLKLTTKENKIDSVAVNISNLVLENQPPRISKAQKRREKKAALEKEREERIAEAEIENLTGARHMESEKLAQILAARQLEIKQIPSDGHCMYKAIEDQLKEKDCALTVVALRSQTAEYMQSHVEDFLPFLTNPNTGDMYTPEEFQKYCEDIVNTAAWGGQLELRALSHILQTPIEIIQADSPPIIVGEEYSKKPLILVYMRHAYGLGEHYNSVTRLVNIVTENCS
Method in brief: (§1)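 Labelled DUBs were enriched with NeutrAvidin, digested with LysC and trypsin, and run by diaPASEF LC-MS/MS. The labelling used Biotin-Ahx-Ub-VS at 0.5 µM final for 1 h on HEK293T lysate (495 µg per sample) previously treated in triplicate with fragment at 200 µM or vehicle for 3 h. Values are average log2 fragment/vehicle ratios by unpaired t-test on global-median-normalised Spectronaut quantities of proteins with ≥2 unique peptides.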

[2] = biological target: T2, OTUD7B (UniProt Q6GQQ9)
T2 sequence (whole entry): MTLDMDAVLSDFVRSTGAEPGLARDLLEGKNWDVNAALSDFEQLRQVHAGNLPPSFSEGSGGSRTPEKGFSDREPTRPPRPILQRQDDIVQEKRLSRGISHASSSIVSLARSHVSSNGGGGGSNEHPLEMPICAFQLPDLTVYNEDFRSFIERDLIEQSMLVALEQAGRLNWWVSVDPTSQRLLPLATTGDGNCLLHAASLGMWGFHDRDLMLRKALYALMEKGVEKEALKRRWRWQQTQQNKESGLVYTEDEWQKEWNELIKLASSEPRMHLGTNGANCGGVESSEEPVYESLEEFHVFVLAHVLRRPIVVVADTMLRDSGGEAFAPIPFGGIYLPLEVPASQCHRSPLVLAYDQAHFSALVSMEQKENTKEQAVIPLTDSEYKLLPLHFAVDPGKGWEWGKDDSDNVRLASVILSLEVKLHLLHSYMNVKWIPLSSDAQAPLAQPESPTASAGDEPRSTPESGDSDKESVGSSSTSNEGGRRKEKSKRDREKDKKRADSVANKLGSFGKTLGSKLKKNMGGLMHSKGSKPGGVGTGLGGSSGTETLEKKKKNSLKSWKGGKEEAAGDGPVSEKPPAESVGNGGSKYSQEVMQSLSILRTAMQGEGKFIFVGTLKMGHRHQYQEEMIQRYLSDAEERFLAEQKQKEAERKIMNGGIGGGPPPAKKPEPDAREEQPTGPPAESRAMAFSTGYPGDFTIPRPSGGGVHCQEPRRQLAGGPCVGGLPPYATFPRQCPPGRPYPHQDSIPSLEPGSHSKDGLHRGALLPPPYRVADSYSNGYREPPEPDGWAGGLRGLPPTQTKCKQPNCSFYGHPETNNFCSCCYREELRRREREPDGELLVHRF
Method in brief: as §1

[3] = biological target: PRPF8 (UniProt Q6P2Q9)
Method in brief: as §1

[4] = biological target: T3, PSMD7 (UniProt P51665)
T3 sequence (whole entry): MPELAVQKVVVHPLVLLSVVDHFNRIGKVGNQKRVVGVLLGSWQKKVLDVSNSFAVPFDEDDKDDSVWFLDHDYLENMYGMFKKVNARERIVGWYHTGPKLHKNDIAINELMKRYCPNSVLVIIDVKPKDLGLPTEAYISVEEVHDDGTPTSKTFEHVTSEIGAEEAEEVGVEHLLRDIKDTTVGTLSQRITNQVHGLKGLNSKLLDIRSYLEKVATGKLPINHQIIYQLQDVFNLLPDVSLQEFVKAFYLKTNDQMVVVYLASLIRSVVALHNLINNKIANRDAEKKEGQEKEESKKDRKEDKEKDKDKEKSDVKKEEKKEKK
Method in brief: as §1

[5] = biological target: UCHL1 (UniProt P09936)
Method in brief: as §1

[6] = biological target: T4, UCHL3 (UniProt P15374)
T4 sequence (whole entry): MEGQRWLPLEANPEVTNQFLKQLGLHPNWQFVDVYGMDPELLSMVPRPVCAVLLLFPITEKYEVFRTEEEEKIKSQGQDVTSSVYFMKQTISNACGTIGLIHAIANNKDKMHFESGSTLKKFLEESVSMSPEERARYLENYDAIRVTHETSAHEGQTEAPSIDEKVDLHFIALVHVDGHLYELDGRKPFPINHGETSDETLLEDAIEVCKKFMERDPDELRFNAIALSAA
Method in brief: as §1

[7] = biological target: T5, UCHL5 (UniProt Q9Y5K5)
T5 sequence (whole entry): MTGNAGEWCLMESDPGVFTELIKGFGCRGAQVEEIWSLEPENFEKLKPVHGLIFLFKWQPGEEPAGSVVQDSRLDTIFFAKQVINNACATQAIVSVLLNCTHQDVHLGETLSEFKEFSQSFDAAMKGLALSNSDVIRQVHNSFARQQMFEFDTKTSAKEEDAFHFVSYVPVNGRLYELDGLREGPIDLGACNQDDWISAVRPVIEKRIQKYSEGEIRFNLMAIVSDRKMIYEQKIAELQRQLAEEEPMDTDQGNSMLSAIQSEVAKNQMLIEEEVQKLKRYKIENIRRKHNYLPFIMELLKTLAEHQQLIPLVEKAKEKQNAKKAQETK
Method in brief: as §1

[8] = biological target: USP10 (UniProt Q14694)
Method in brief: as §1

[9] = biological target: T6, USP15 (UniProt Q9Y4E8)
T6 sequence (whole entry): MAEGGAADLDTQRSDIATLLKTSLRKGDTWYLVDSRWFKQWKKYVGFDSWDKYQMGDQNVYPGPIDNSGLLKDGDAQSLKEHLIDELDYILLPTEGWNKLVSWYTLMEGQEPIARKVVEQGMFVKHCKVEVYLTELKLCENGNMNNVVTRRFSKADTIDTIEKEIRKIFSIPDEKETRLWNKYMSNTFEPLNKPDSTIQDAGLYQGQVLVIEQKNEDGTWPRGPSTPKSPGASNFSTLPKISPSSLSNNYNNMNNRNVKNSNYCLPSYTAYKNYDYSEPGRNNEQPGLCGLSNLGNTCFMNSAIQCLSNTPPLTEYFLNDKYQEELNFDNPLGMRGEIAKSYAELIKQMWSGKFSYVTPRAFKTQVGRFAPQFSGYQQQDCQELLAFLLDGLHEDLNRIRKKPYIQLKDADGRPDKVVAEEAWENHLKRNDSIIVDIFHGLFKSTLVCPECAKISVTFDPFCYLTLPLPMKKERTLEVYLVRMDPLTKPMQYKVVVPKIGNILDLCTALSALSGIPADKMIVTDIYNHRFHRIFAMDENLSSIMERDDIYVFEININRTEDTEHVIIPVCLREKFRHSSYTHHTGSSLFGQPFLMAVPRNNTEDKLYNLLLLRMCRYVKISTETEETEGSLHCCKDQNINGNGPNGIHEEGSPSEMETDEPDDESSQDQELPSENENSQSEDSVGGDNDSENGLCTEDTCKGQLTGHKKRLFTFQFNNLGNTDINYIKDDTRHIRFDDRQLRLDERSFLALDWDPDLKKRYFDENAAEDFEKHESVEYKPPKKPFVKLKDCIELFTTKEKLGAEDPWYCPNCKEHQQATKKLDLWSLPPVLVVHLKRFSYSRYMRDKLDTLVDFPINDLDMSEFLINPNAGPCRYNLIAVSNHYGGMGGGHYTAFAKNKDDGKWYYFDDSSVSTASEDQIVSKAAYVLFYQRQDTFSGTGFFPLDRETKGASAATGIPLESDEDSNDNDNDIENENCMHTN
Method in brief: as §1

Measured: log2 ratio of Biotin-Ahx-Ub-VS probe labelling

Chain of UCHL1 (P09936 whole entry, looked up): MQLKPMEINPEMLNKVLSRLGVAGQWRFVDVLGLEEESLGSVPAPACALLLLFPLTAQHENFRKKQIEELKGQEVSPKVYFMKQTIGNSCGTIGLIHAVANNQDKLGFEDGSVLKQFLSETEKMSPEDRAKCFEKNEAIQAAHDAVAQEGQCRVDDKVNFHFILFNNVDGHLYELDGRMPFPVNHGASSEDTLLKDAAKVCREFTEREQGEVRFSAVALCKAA
Chain of USP10 (Q14694 whole entry): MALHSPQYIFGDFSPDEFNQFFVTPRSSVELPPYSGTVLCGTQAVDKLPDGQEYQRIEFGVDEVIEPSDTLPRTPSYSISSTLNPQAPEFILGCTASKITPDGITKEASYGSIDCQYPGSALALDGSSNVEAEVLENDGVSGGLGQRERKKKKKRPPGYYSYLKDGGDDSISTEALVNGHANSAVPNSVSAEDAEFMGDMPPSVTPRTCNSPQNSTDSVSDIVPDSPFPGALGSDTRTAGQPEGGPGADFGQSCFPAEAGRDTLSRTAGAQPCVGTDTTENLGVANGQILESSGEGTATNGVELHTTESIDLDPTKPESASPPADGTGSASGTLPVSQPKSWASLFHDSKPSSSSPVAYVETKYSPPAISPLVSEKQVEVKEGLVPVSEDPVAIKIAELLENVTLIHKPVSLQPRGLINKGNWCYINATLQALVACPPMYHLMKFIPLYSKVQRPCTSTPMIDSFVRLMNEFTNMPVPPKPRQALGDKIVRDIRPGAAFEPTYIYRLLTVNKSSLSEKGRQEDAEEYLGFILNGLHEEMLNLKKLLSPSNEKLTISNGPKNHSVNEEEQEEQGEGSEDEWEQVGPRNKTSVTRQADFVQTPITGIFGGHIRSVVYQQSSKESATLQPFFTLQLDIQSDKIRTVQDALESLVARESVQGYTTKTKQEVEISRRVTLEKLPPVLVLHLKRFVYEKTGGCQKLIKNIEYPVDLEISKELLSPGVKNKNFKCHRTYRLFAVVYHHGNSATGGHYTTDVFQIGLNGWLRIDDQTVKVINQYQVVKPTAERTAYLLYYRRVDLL

Cl.O=C(CCl)NC1(c2ncccn2)CCC1
inactive: [1] 0.0771 | [2] -0.227 | [3] -0.0462 | [4] -0.289 | [6] 0.32 | [7] -0.0083 | [8] 0.0419 | [9] 0.0327
active: [5] -1.41
